Test results taken from PubChem BioAssay AID720514 (Broad Institute, 2013).
Out of some 2,100 compounds screened, about 300 (14%) were called active. About 2% were inconclusive and are not listed.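 The calls were made as follows: active = every replicate test run called active, with the signal falling and half-maximal concentration within twice the top valid dose; inconclusive = the replicate test runs disagree in their calls; inactive = every test run inactive, including effects in the opposite direction.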 Not all results are given here. Results with a measured potency or affinity are listed apart.

Test: inhibitors of PGC1a acetylation in cells, dose response, cell-based, cherry-picked samples (AID 720514);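 also: actives lower the acetylation signal so they count as inhibitors of PGC1a acetylation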
Conditions: U2OS PGC1a acetylation, AlphaLISA, overnight; series mostly up to 19.5 µM

outcome, inactive:
O=C(NCc1ccccc1)C(c1ccccc1)N(C(=O)c1csnn1)c1ccc(F)cc1 (stereo unspecified)
O=C(Nc1ccc(Nc2ccncc2)cc1)c1ccc([N+](=O)[O-])cc1
CO[C@@H]1CN(C)C(=O)c2cc(NC(=O)c3ccc(Oc4ccccc4)cc3)ccc2OC[C@@H](C)NC[C@@H]1C
CCC(=O)N1C[C@H](C)[C@@H](OC)CN(C)C(=O)c2ccc(NC(=O)Nc3ccccc3)cc2OC[C@@H]1C
CCC(=O)Nc1ccc2c(c1)OC[C@@H](C)N(C(=O)c1cnccn1)C[C@H](C)[C@H](OC)CN(C)C2=O
CCOC(=O)C1(N(CC)CC)Sc2cc(C)ccc2NC1=O (stereo unspecified)
CC(=O)Nc1sc2c(c1-c1nc3ccccc3s1)CN(C(C)C)CC2
C[C@@H]1CN([C@H](C)CO)C(=O)CCCn2nncc2CO[C@H]1CN(C)C(=O)C1CC1
O=C(Cc1ccccc1)Nc1ccc(NC(=O)c2ccco2)nc1
CC(=O)C1=CCC(c2cccc3ccccc23)N(S(=O)(=O)c2ccc(C)cc2)C1 (stereo unspecified)
CCOC(=O)N1CCN(C(=O)C(NS(=O)(=O)c2cccc3nsnc23)c2ccccc2)CC1 (stereo unspecified)
Cc1cccc(CS(=O)(=O)c2ncc(Cl)c(C(=O)Nc3ccc(F)cc3)n2)c1
O=C(COC(=O)c1ccco1)NCc1ccc2c(c1)OCO2
COc1ccc(C2CC(=O)N(C)c3ccccc3S2)cc1 (stereo unspecified)
CC1(C)CCCN(C(=O)N2c3ccccc3Sc3ccccc32)C1
Cc1ccc(S(=O)(=O)CCSC(=N)N)cc1
CC(=O)c1ccc(NC(=O)CSCC(=O)Nc2ccc3ccccc3c2)cc1
CC1CC1C(=O)OCC(=O)NCc1ccc(Cl)cc1 (stereo unspecified)
COc1ccc(CC(=O)OCC(=O)NCc2ccco2)cc1
O=C(NCc1ccco1)c1scc2c1OCCO2
CC1CCCCN1C(=O)/C(=C\c1ccccc1)c1ccccc1 (stereo unspecified)
CCSc1ccc(NC(=O)c2cccnc2)cc1
CCS(=O)(=O)N[C@H]1C=C[C@H](CC(=O)N2CCCCC2)O[C@H]1CO
C[C@H]1CN([C@@H](C)CO)S(=O)(=O)c2ccc(-c3cncnc3)cc2O[C@H]1CN(C)C(=O)CN(C)C
CC(=O)N(C)C[C@H]1Oc2cc(-c3ccc(C#N)cc3)ccc2S(=O)(=O)N([C@@H](C)CO)C[C@@H]1C
COc1ccc(S(=O)(=O)Nc2ccc3c(c2)C(=O)N([C@@H](C)CO)C[C@@H](C)[C@H](CN(C)S(=O)(=O)c2ccc(Cl)cc2)OCCCC[C@H](C)O3)cc1
COc1cc(CN2CC3(CCN(S(=O)(=O)c4cccs4)CC3)c3c(n(C)c4cc(OC)ccc34)[C@H]2CO)cc(OC)c1
O=S(=O)(c1cccc(F)c1)N1CCN(Cc2cc3c(cc2Br)OCCO3)CC1
Cc1ccc(-n2cccn2)c(CN2CCCC(C(=O)c3sccc3C)C2)c1 (stereo unspecified)
CCCNC(=O)[C@H]1[C@H](CO)[C@H]2Cn3c(ccc(-c4ccccc4)c3=O)[C@H]2N1C(=O)C1CC1
Cc1cc2c(cc1S(=O)(=O)N1CCc3ccccc31)NC(=O)CO2
CCOc1ccccc1N(C)C(=O)C1CCN(S(=O)(=O)c2cccc3nonc23)CC1
CCOC(=O)C1=CC[C@@H](c2ccc([N+](=O)[O-])cc2)N(S(=O)(=O)c2ccc(C)cc2)[C@H]1c1ccccc1
Cc1ccc(-c2nnc(N3CCN(C(=O)COc4ccccc4)CC3)c3ccccc23)cc1
CN1/C(=C\C(=O)c2cccc(S(=O)(=O)N3CCCCC3)c2)C(C)(C)c2ccccc21
CCOc1ccccc1CN1CCN(C2CCC2)CC1CCO (stereo unspecified)
CC(=O)c1cccc(N(C(=O)Cn2nnc3ccccc32)C(C(=O)NCc2ccccc2)c2ccccn2)c1 (stereo unspecified)
COc1ccc(-c2nc(N)c(C#N)c(-c3cccnc3)c2C)cc1
COc1ccc(OC)c(NC(=O)CSc2nnc(-c3cccnc3)s2)c1
CCCOc1ccc(C(=O)Nc2cccnc2)cc1
CCOC(=O)c1c(-c2ccc(C)cc2C)csc1NC(=O)CSc1nnnn1C
CCOC(=O)c1oc2ccc(S(=O)(=O)N3CCC(C)CC3)cc2c1C
O=C(CCCn1c(=O)[nH]c2cc(Cl)ccc2c1=O)NCCC1=CCCCC1
C[C@@H]1CN([C@H](C)CO)C(=O)c2c(c3ccccc3n2C)-c2ccccc2CO[C@@H]1CN(C)C(=O)Nc1ccccc1C(F)(F)F
COc1cc(OC)c2c(-c3cccc(-c4cccc(C)c4)c3)cc(=O)oc2c1
COc1ccc(CCNC(=O)c2cc(-c3ccco3)on2)cc1OC
O=C1OC(Oc2ccc(Br)cc2)(c2ccccc2)c2ccccc21 (stereo unspecified)
CC(=O)c1ccc(NC(=O)N2CCc3ccccc3C2)cc1
CC(=O)c1cccc(N(C(=O)c2cnccn2)C(C(=O)NCc2ccccc2)c2ccco2)c1 (stereo unspecified)
C[C@H](CO)N1C[C@H](C)[C@@H](CN(C)Cc2ccc3c(c2)OCO3)Oc2ccc(NC(=O)Nc3ccc4c(c3)OCO4)cc2CC1=O
C[C@H]1CN([C@@H](C)CO)C(=O)c2cccc(NC(=O)c3cnccn3)c2O[C@H]1CN(C)Cc1ccc(C(=O)Nc2ccccc2N)cc1
C[C@H]1CN([C@@H](C)CO)C(=O)c2cccc(NC(=O)Nc3cccc4ccccc34)c2O[C@H]1CN(C)Cc1ccc(C(=O)Nc2ccccc2N)cc1
C[C@@H]1CN([C@@H](C)CO)C(=O)Cc2cc(NC(=O)Cc3ccccc3)ccc2O[C@H]1CN(C)C(=O)Nc1ccccc1
C[C@@H]1CN([C@@H](C)CO)C(=O)c2cccc(NC(=O)c3ccc(-c4nccs4)cc3)c2O[C@@H]1CN(C)C(=O)Nc1ccc(C(F)(F)F)cc1
Cc1cc(Cn2nc(C(=O)NCc3cccc(C(F)(F)F)c3)cc2-c2ccccc2)on1
C[C@@H]1CN([C@@H](C)CO)C(=O)c2c(c3ccccc3n2C)-c2ccccc2CO[C@@H]1CN(C)C(=O)Nc1cccc(C(F)(F)F)c1
